Reference: PubChem BioAssay AID602248 (The Scripps Research Institute Molecular Screening Center, 2012)
Among all 360,000 compounds or so, about 1,700 (0.47%) were called active. Cut-off read from the data, not from the text of the source: active = activation above about 15%; inactive = the rest. The sample as a whole holds a higher share of actives than the screen did.

Assay: counter-screen for M1 agonists: effect in parental CHO-K1 cells (AID 602248);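 note: untransfected CHO-K1 host cells lacking M1 receptor as counterscreen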
Details: Fluo-8 calcium fluorescence, at 3 µM, hits give high values, scaled to maximal ATP response, vehicle zero

| Compound | activation |
| --- | --- |
| COc1cccc(CNC(=O)CN(C)S(=O)(=O)c2ccc3c(c2)c(=O)n(C)c(=O)n3C)c1 | 1.02% (inactive) |
| CSc1nc(C)nc2c1c(=O)n(C)c(=O)n2C | -0.23% (inactive) |
| O=C(NCc1ccco1)c1cccc(-c2ccc3nncn3c2)c1 | 0.29% (inactive) |
| O=C(Cn1ccc([N+](=O)[O-])n1)NCc1cccs1 | 0.12% (inactive) |
| O=C1CCC(=O)N(O)CCCCCNC(=O)CCC(=O)N(O)CCCCCNC(=O)CCC(=O)N(O)CCCCCN1 | -0.15% (inactive) |
| COc1cc(OC)c(S(=O)(=O)Nc2ccccc2C(=O)O)cc1S(=O)(=O)Nc1ccccc1C(=O)O | 15.1% (active) |
| COc1ccccc1CCC(=O)NNC(=O)c1ccncc1 | 0.44% (inactive) |
| CCOC(=O)[C@H]1[C@H]2COc3ccc(Cl)cc3[C@@H]2N2C(=O)c3cc(C)ccc3NC(=O)[C@@]12C | -0.51% (inactive) |
| CCOC(=O)C1CCN(Cc2nnc(-c3cccc(Br)c3)o2)CC1 | 16.3% (active) |
| CC(=O)c1ccccc1NC(=O)COC(=O)C1COc2ccccc2O1 (stereo not drawn) | 0.64% (inactive) |
| COc1ccc(CCNS(=O)(=O)c2ccc(Cl)s2)cc1OC | 0.5% (inactive) |
| O=C(CSc1ccc(-c2ccco2)nn1)Nc1cccc(F)c1 | 16.7% (active) |
| Cc1ccc2c(CN3CCN(S(=O)(=O)c4ccccc4C(F)(F)F)CC3)cc(=O)oc2c1 | 6.94% (inactive) |
| Cc1cc(C(=O)NNC(=S)Nc2ccccc2C)cs1 | 7.73% (inactive) |
| CCSc1nsc(NC(=O)Nc2cccc(C(C)=O)c2)n1 | 16.5% (active) |
| Cc1ccc(C)c(CN2CCC(CNC(=O)Nc3ccc(C)c(F)c3)CC2)c1 | 2.18% (inactive) |
| COc1ccc(C(=O)CSc2nnnn2C)c(OC)c1 | -0.15% (inactive) |
| Fc1ccccc1CNC(=S)Nc1ccc(Cl)cc1 | 11.3% (inactive) |
| COc1ccc(CN2C(=O)C(CC(=O)NC3CCCCC3)CC(C(=O)N3CCOCC3)=C2C)cc1 (stereo not drawn) | 0.65% (inactive) |
| NC(=O)c1ccc(NC(=O)COC(=O)c2c3c(nc4ccccc24)/C(=C\c2ccc4c(c2)OCO4)CCC3)cc1 | 28.9% (active) |
| O=C1NC[C@H](CCCCN2C[C@H](Cc3ccc(O)cc3)N(CCc3ccccc3)C(=O)C2=O)N(CCc2ccccc2)C1=O | 0.62% (inactive) |
| O=C(CN1C(=O)CSC1=O)N1CCCC(Nc2ccc(F)cc2)C1 (stereo not drawn) | 1.24% (inactive) |
| COc1cc(NC(=O)c2ccc(CNc3c(N4CCCC4)c(=O)c3=O)cc2)cc(OC)c1OC | 0.42% (inactive) |
| CN(c1ccccc1)S(=O)(=O)c1ccc(NC(=O)COc2ccccc2)cc1 | 7.3% (inactive) |
| N#Cc1c(-c2ccc(F)cc2)cc(C2CC2)nc1SCC(=O)c1cccs1 | 0.07% (inactive) |
| COc1ccc(C(C)NC(=O)C23CC4CC(CC(C4)C2)C3)cc1 (stereo not drawn) | -0.13% (inactive) |
| CC(=O)NC(=S)Nc1ccc(NC(=S)NC(=O)c2ccc([N+](=O)[O-])cc2)cc1 | 24.5% (active) |
| OCC1(Cc2ccccc2C(F)(F)F)CCN(Cc2ccncc2)CC1 | 1.74% (inactive) |
